# Measurements taken from the supplement of paper PMC8728848.
# The entries come from a sample that favours the strongest signals as a whole.
# B1: Cohesin-hDECTIN-1 (Homo sapiens) (protein)
# chain: LDITSHHHHHHDDLDAVRIKVDTVNAKPGDTVRIPVRFSGIPSKGIANCDFVYSYDPNVLEIIEIEPGDIIVDPNPDKSFDTAVYPDRKIIVFLFAEDSGTGAYAITKDGVFATIVAKVKEGAPNGLSVIKFVEVGGFANNDLVEQKTQFFDGGVNVGDTTEPATPTTPVTTPTTTDDLDAASSSPCPPNWIIYEKSCYLFSMSLNSWDGSKRQCWQLGSNLLKIDSSNELGFIVKQVSSQPDNSFWIGLSRPQTEVPWLWEDGSTFSSNLFQIRTTATQENPSPNCVWIHVSVIYDQLCSVPSYSICEKKFM
# B2: Siglec-G (Mus musculus), Q80ZE3 (protein)
# chain: MSLLLFLLSFLLDGPQGQMESYFLQVQRIVKAQEGLCIFVPCSFSSPEGKWLNRSPLYGYWFKGIRKPSLSFPVATNNKDKVLEWEARGRFQLLGDISKKNCSLLIKDVQWGDSTNYFFRMERGFERFSFKEEFRLQVEALTQKPDIFIPEVLEPGEPVTVVCLFSWTFNQCPAPSFSWMGDAVSFQESRPHTSNYSVLSFIPGLQHHDTELTCQLDFSRMSTQRTVRLRVAYAPRSLAISIFHDNVSVPDLHENPSHLEVQQGQSLRLLCTADSQPPATLSWVLEDQVLSWSSPVGSRTLALELPWVKAGDSGHYTCQAENRLGSQQHTLDLSVLYPPQDLRVTVSQANRTVLEILRNAISLPVLEGQSLCLVCVTYSNPPANVSWAWVTQTLIPIQSSEPGVLELPLVQREHEGEFTCAAQNPLGAQRISLSLSVHYPPQMSSPSCSWEAKGLHCNCSSRAWPAPSLRWRLGEGLLEGNSSNASFTVTFSSLGPWVNSSLSLLQELGPSLWLSCESWNTHGAQTTSVLLLPDKDSATAFSKGAVLGFGITALLALCLIVVIVKTLQKKGTQEEPSRPKLSRGSTILDYINVVPKTRSLARNWKAEPDAPSRSSPLDTHFPKPKKKQKDPHFTYPGCPDPTSSSQVPVSENNPEELHYAALNFSRLRLQETQDPQDTYSDYTEVRVH
# Columns and labels:
# Experiment in all cases: glycan array binding signal (z-score within array); higher = stronger binding
# Settings in all cases: glycan notation: IUPAC condensed, linker removed
# [1] = target: Fuc(a1-2)Gal(b1-3)GalNAc(b1-3)Gal
# Summary of the method: (§1)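 Glycan array data came from 3228 arrays in the Consortium for Functional Glycomics database, and only arrays with an available protein sequence were kept. Glycan names were put into IUPAC-condensed notation, and columns mapping to the same glycan were averaged. The binding signal is a within-array Z-score, averaged across arrays of one protein sequence run at different concentrations or buffers and across linkers. A negative Z-score can be read as non-binding.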
# Fuc(a1-2)Gal(b1-4)Glc = target: Fuc(a1-2)Gal(b1-4)Glc
# Summary of the method: as §1
# [2] = target: Fuc(a1-2)Gal(b1-4)GlcNAc(b1-3)GalNAc
# Summary of the method: as §1
# [3] = target: Fuc(a1-2)Gal(b1-4)GlcNAc(b1-6)GalNAc
# Summary of the method: as §1
# [4] = target: Fuc(a1-2)Gal6S(b1-3)GlcNAc6S
# Summary of the method: as §1
# [5] = target: Fuc(a1-2)[Gal(a1-3)]Gal(b1-4)GlcNAc
# Summary of the method: as §1
# [6] = target: Fuc(a1-2)[Gal(a1-3)]Gal(b1-4)GlcNAc(b1-2)Man(a1-3)[Fuc(a1-2)[Gal(a1-3)]Gal(b1-4)GlcNAc(b1-2)Man(a1-6)]Man(b1-4)GlcNAc(b1-4)[Fuc(a1-6)]GlcNAc
# Summary of the method: as §1
# [7] = target: Fuc(a1-2)[GalNAc(a1-3)]Gal(b1-3)GalNAc(a1-3)[Fuc(a1-2)]Gal(b1-4)GlcNAc
# Summary of the method: as §1
# [8] = target: Fuc(a1-2)[GalNAc(a1-3)]Gal(b1-3)GlcNAc(b1-2)Man(a1-3)[Fuc(a1-2)[GalNAc(a1-3)]Gal(b1-3)GlcNAc(b1-2)Man(a1-6)]Man(b1-4)GlcNAc(b1-4)[Fuc(a1-6)]GlcNAc
# Summary of the method: as §1
# [9] = target: Fuc(a1-2)[GalNAc(a1-3)]Gal(b1-4)GlcNAc(b1-6)GalNAc
# Summary of the method: as §1
# [10] = target: Fuc(a1-2)[GalNAc(a1-3)]Gal(b1-4)[Fuc(a1-3)]GlcNAc
# Summary of the method: as §1
# [11] = target: Fuc(a1-2)[GalNAc(a1-4)]Gal(b1-4)GlcNAc
# Summary of the method: as §1
# [12] = target: Fuc(a1-2)[GalNAc(b1-3)]Gal
# Summary of the method: as §1
# [13] = target: Fuc(a1-3)[Gal(b1-4)]GlcNAc(b1-2)Man(a1-3)[Fuc(a1-3)[Gal(b1-4)]GlcNAc(b1-2)Man(a1-6)]Man(b1-4)GlcNAc(b1-4)[Fuc(a1-6)]GlcNAc
# Summary of the method: as §1
# Gal(a1-3)Gal(b1-3)GlcNAc = target: Gal(a1-3)Gal(b1-3)GlcNAc
# Summary of the method: as §1
# [14] = target: Gal(a1-3)Gal(b1-3)GlcNAc(b1-2)Man(a1-3)[Gal(a1-3)Gal(b1-3)GlcNAc(b1-2)Man(a1-6)]Man(b1-4)GlcNAc(b1-4)GlcNAc
# Summary of the method: as §1
# [15] = target: Gal(a1-3)Gal(b1-3)GlcNAc(b1-6)GalNAc
# Summary of the method: as §1
# [16] = target: Gal(a1-3)Gal(b1-4)GlcNAc(b1-6)GalNAc
# Summary of the method: as §1
# [17] = target: Gal(b1-3)GlcNAc(b1-6)GalNAc
# Summary of the method: as §1
# [18] = target: Gal(b1-3)GlcNAc(b1-6)[Gal(b1-3)]GalNAc
# Summary of the method: as §1
# [19] = target: Gal(b1-3)[Fuc(a1-4)]GlcNAc
# Summary of the method: as §1
# Gal6S(b1-3)GlcNAc6S = target: Gal6S(b1-3)GlcNAc6S
# Summary of the method: as §1
# GalNAc(a1-3)Gal = target: GalNAc(a1-3)Gal
# Summary of the method: as §1
# GalNAc(b1-3)Gal = target: GalNAc(b1-3)Gal
# Summary of the method: as §1
# [20] = target: GalNAc(b1-3)Gal(a1-6)Gal(b1-4)Glc
# Summary of the method: as §1
# GalNAc(b1-3)GlcNAc = target: GalNAc(b1-3)GlcNAc
# Summary of the method: as §1
# [21] = target: GalNAc(b1-4)GlcNAc(b1-2)Man(a1-3)[GalNAc(b1-4)GlcNAc(b1-2)Man(a1-6)]Man(b1-4)GlcNAc(b1-4)GlcNAc
# Summary of the method: as §1
# GalNAc6S(b1-4)GlcNAc = target: GalNAc6S(b1-4)GlcNAc
# Summary of the method: as §1
# [22] = target: GlcNAc(a1-4)Gal(b1-4)GlcNAc(b1-3)Gal(b1-4)GlcNAc
# Summary of the method: as §1
# [23] = target: GlcNAc(b1-2)[GlcNAc(b1-4)]Man(a1-3)[GlcNAc(b1-4)][GlcNAc(b1-2)[GlcNAc(b1-6)]Man(a1-6)]Man(b1-4)GlcNAc(b1-4)[Fuc(a1-6)]GlcNAc
# Summary of the method: as §1
# Kdn(a2-6)Gal(b1-4)GlcNAc = target: Kdn(a2-6)Gal(b1-4)GlcNAc
# Summary of the method: as §1
# [24] = target: Man(a1-2)Man(a1-2)Man(a1-6)[Man(a1-3)]Man
# Summary of the method: as §1
# [25] = target: Man(a1-2)Man(a1-3)[Man(a1-2)Man(a1-6)]Man
# Summary of the method: as §1
# [26] = target: Man(a1-3)[Man(a1-6)]Man(a1-6)[Man(a1-3)]Man
# Summary of the method: as §1
# [27] = target: Man(a1-3)[Man(a1-6)]Man(b1-4)GlcNAc(b1-4)GlcNAc
# Summary of the method: as §1
# [28] = target: Neu5Ac(a2-3)Gal(b1-3)GlcNAc(b1-4)Gal(b1-4)Glc
# Summary of the method: as §1
# [29] = target: Neu5Ac(a2-3)Gal(b1-4)GlcNAc(b1-3)Gal(b1-4)GlcNAc(b1-3)Gal(b1-4)GlcNAc(b1-2)Man(a1-3)[Neu5Ac(a2-3)Gal(b1-4)GlcNAc(b1-3)Gal(b1-4)GlcNAc(b1-3)Gal(b1-4)GlcNAc(b1-2)Man(a1-6)]GalNAc
# Summary of the method: as §1
# [30] = target: Neu5Ac(a2-3)Gal(b1-4)GlcNAc(b1-3)[Neu5Ac(a2-3)Gal(b1-4)GlcNAc(b1-6)]GalNAc
# Summary of the method: as §1
# [31] = target: Neu5Ac(a2-6)Gal(b1-4)GlcNAc(b1-2)Man(a1-6)[Gal(b1-4)GlcNAc(b1-2)Man(a1-3)]Man(b1-4)GlcNAc(b1-4)GlcNAc
# Summary of the method: as §1
# [32] = target: Neu5Ac(a2-8)Neu5Ac(a2-8)Neu5Ac(a2-3)Gal(b1-4)Glc
# Summary of the method: as §1
# [33] = target: Neu5Gc(a2-8)Neu5Gc(a2-3)Gal(b1-4)GlcNAc(b1-3)Gal(b1-4)GlcNAc
# Summary of the method: as §1
# Fuc(b1-3)GlcNAc = target: Fuc(b1-3)GlcNAc
# Summary of the method: as §1
# Gal(a1-3)Gal(b1-4)GlcNAc = target: Gal(a1-3)Gal(b1-4)GlcNAc
# Summary of the method: as §1
# Gal(a1-3)GalNAc = target: Gal(a1-3)GalNAc
# Summary of the method: as §1
# [34] = target: Gal(b1-4)GlcNAc(b1-3)GalNAc
# Summary of the method: as §1
# [35] = target: GlcNAc(b1-2)Gal(b1-3)GalNAc
# Summary of the method: as §1
# [36] = target: GlcNAc(b1-4)GlcNAc(b1-4)GlcNAc
# Summary of the method: as §1
# [37] = target: Neu5Ac(a2-3)Gal(b1-3)GalNAc
# Summary of the method: as §1
# [38] = target: Neu5Ac(a2-3)Gal(b1-3)[Neu5Ac(a2-3)Gal(b1-4)]GlcNAc
# Summary of the method: as §1
# [39] = target: Neu5Ac(a2-3)Gal(b1-4)[Fuc(a1-3)]GlcNAc(b1-3)Gal(b1-4)[Fuc(a1-3)]GlcNAc(b1-3)Gal(b1-4)[Fuc(a1-3)]GlcNAc
# Summary of the method: as §1
# [40] = target: Neu5Ac(a2-8)Neu5Ac(a2-8)Neu5Ac
# Summary of the method: as §1
# [41] = target: Neu5Gc(a2-3)Gal(b1-3)[Fuc(a1-4)]GlcNAc
# Summary of the method: as §1
# Neu5Gc(a2-3)Gal(b1-4)Glc = target: Neu5Gc(a2-3)Gal(b1-4)Glc
# Summary of the method: as §1
binder,measurement,setting,value
B1,glycan array binding signal (z-score),[1],1.86
same,glycan array binding signal (z-score),Fuc(a1-2)Gal(b1-4)Glc,-0.162
same,glycan array binding signal (z-score),[2],-0.382
same,glycan array binding signal (z-score),[3],2.93
same,glycan array binding signal (z-score),[4],0.18
same,glycan array binding signal (z-score),[5],-0.206
same,glycan array binding signal (z-score),[6],-0.435
same,glycan array binding signal (z-score),[7],-0.177
same,glycan array binding signal (z-score),[8],-0.305
same,glycan array binding signal (z-score),[9],6.29
same,glycan array binding signal (z-score),[10],-0.149
same,glycan array binding signal (z-score),[11],4.25
same,glycan array binding signal (z-score),[12],4.83
same,glycan array binding signal (z-score),[13],-0.51
same,glycan array binding signal (z-score),Gal(a1-3)Gal(b1-3)GlcNAc,4.04
same,glycan array binding signal (z-score),[14],0.993
same,glycan array binding signal (z-score),[15],7.58
same,glycan array binding signal (z-score),[16],5.86
same,glycan array binding signal (z-score),[17],6.01
same,glycan array binding signal (z-score),[18],-0.299
same,glycan array binding signal (z-score),[19],-0.306
same,glycan array binding signal (z-score),Gal6S(b1-3)GlcNAc6S,1.2
same,glycan array binding signal (z-score),GalNAc(a1-3)Gal,2.65
same,glycan array binding signal (z-score),GalNAc(b1-3)Gal,5.2
same,glycan array binding signal (z-score),[20],4.68
same,glycan array binding signal (z-score),GalNAc(b1-3)GlcNAc,3.33
same,glycan array binding signal (z-score),[21],0.004
same,glycan array binding signal (z-score),GalNAc6S(b1-4)GlcNAc,4.98
same,glycan array binding signal (z-score),[22],-0.476
same,glycan array binding signal (z-score),[23],-0.586
same,glycan array binding signal (z-score),Kdn(a2-6)Gal(b1-4)GlcNAc,-0.471
same,glycan array binding signal (z-score),[24],-0.33
same,glycan array binding signal (z-score),[25],-0.432
same,glycan array binding signal (z-score),[26],-0.272
same,glycan array binding signal (z-score),[27],-0.44
same,glycan array binding signal (z-score),[28],-0.22
same,glycan array binding signal (z-score),[29],-0.295
same,glycan array binding signal (z-score),[30],-0.163
same,glycan array binding signal (z-score),[31],-0.561
same,glycan array binding signal (z-score),[32],-0.569
same,glycan array binding signal (z-score),[33],-0.091
B2,glycan array binding signal (z-score),[1],-0.186
same,glycan array binding signal (z-score),Fuc(b1-3)GlcNAc,1.54
same,glycan array binding signal (z-score),Gal(a1-3)Gal(b1-4)GlcNAc,-0.064
same,glycan array binding signal (z-score),Gal(a1-3)GalNAc,-0.268
same,glycan array binding signal (z-score),[34],-0.134
same,glycan array binding signal (z-score),[35],-0.21
same,glycan array binding signal (z-score),[36],-0.138
same,glycan array binding signal (z-score),[37],0.414
same,glycan array binding signal (z-score),[38],0.903
same,glycan array binding signal (z-score),[39],1
same,glycan array binding signal (z-score),[40],1.22
same,glycan array binding signal (z-score),[41],0.241
same,glycan array binding signal (z-score),Neu5Gc(a2-3)Gal(b1-4)Glc,-0.022
